Assay outcomes as filed in PubChem.
RN4220 kill – kills Staphylococcus aureus RN4220. inhibition, % (test concentration not listed). S. aureus RN4220 growth, OD600, 16 h. 330,000 compounds, 0.33% hits. AID 1259311; in the data active = inhibition above about 85%
CCHFV vOTU inh – blocks the CCHF virus ovarian tumor domain protease. CCHFV vOTU protease, Pep-AMC fluorescence. inhibition, % at 11.5 µM. 370,000 compounds, 0.55% hits. AID 651958; in the data active = inhibition above about 30%
Mtb hypoxia inh – Mtb hypoxia fluorescent reporter inhibition; M. tuberculosis hypoxia-regulated fluorescent reporter, fluorescence; fluorescence inhibition, % (concentration not given with the values); 300,000 compounds, 0.1% hits; in the data active = fluorescence inhibition mostly above about 23%, no sharp cut-off; inactive = mostly below about 17%
PriA SSB inh – blocks PriA binding to SSB C-terminal tail; AlphaScreen SSBct-PriA binding, biotinylated peptide; inhibition, % at 33 µM; 430,000 compounds, 0.6% hits; AID 1272365; in the data active = inhibition mostly above about 37%, no sharp cut-off; inactive = mostly below about 20%
ugtP null kill – compounds lethal to S. aureus RN4220 ugtP deletion mutant. OD600 growth, 16 h. growth inhibition, % (concentration not given with the values). 330,000 compounds, 0.54% hits; in the data active = growth inhibition above about 68%
Numbers stand for hits; i = inactive; nt = no result given; ! = repeats disagree. Sampled rows, rich in hits. Any-hit rate of the full collection: about 1.4%.

SMILES	RN4220 kill	CCHFV vOTU inh	Mtb hypoxia inh	PriA SSB inh	ugtP null kill
Cc1onc(-c2ccccc2Cl)c1C(=O)NCC1CCC(c2nc3ccccc3n2C)CC1 (centres undefined)	nt	nt	nt	i	nt
CCCCCCn1c(=O)c(C(=O)Nc2ncccc2C)c(O)c2ccccc21	i	i	nt	i	88.6
Cc1cc(=O)[nH]c(NN=CC2=C(N3CCOCC3)/C(=C\c3ccc(Cl)cc3)CC2)n1	i	nt	i	i	i
COc1ccc(NC(=O)CSC2=Nc3cccnc3Nc3ccccc32)cc1OC	nt	nt	nt	44.0	nt
COc1c(N2CCNC(C)C2)c(F)cc2c(=O)c(C(=O)O)cn(C3CC3)c12 (centres undefined)	100	nt	nt	nt	100
Cc1nnc(NN=Cc2ccccc2C(F)(F)F)n1N	i	nt	i	i	i
COc1ccc(C)c2sc(N(CCN(C)C)C(=O)CCOc3ccccc3)nc12	nt	nt	nt	i	nt
N#CCc1ccc(NC(=O)/C=C/c2ccc([N+](=O)[O-])o2)cc1	100.7	nt	nt	i	100.4
C=CCn1c(SCC(=O)c2ccc3c(c2)OCO3)nc2sc3c(c2c1=O)CCCCC3	nt	nt	nt	i	nt
O=C(NCc1cccnc1)N(c1ccccc1)c1ccccc1	nt	nt	nt	37	nt
O=C1NC(=S)S/C1=C\c1cc(Cl)ccc1Cl	100	i	i	i	100
Fc1cccc(Nc2nc(NCC3CCCO3)nc3c2cnn3-c2ccccc2)c1 (centres undefined)	nt	nt	nt	i	nt
O=C(NC(=S)Nc1ccc(Oc2ccc(Cl)cc2)cc1)c1ccccc1	i	i	nt	i	85.8
CCOc1cc(-c2ccc(N)c(OCC)c2)ccc1N	i	i	nt	70	i
O=[N+]([O-])c1cc(F)c(N2CCc3ccccc3C2)cc1N1CCCCCC1	nt	nt	nt	65	nt
CCCCCCSc1nsc(NC(=O)CC(C)C)n1	i	i	i	i	i
CCCCCCCCCCn1ccc(=N)cc1	100.1	i	i	i	100.8
Cc1cc2ncn(CCCOc3ccc(Cl)cc3)c2cc1C	nt	nt	nt	i	nt
CCCN1CCCc2cc(CCNC(=O)CC(C)C)ccc21	nt	nt	nt	i	nt
OCc1ccnc(-c2ccccn2)n1	nt	nt	nt	89.0	nt
Cc1ccc(Cn2c(SCC(=O)Nc3ncn[nH]3)nc3ccccc3c2=O)cc1	nt	nt	nt	90.0	nt
COc1ccc(OC)c(Nc2nc(CC(N)=O)cs2)c1	nt	nt	nt	i	nt
C/C(=N/O)c1ccc2c3ccccc3n(C)c2c1	nt	nt	nt	i	nt
COc1cc(C=NNC(=O)c2cc(-c3cccn3C)n[nH]2)cc(OC)c1OC	i	nt	nt	i	90.0
OCC#CCSc1nnc(-c2ccc(Br)cc2)o1	i	i	nt	i	i
SMILES	RN4220 kill	CCHFV vOTU inh	Mtb hypoxia inh	PriA SSB inh	ugtP null kill
COc1cccc(C=NNC(=O)CC(C)O)c1OC/C=C/c1ccccc1 (centres undefined)	i	nt	i	i	i
COc1cc(OC)c(OC)cc1C=NN(C)c1ccccc1	i	nt	i	73	i
Clc1ccccc1-c1nn2c(-c3ccccn3)nnc2s1	i	i	i	i	i
COCc1cc(N2CCCCC2)nc(-c2ccccc2)n1	i	i	i	i	i
COc1ccc(N2CC(CNC(=O)Nc3ccccc3Cl)CC2=O)cc1 (centres undefined)	nt	nt	nt	i	nt
CC1=NN(c2cccc([N+](=O)[O-])c2)C(=O)C1	i	i	i	i	i
Cc1ccc(C(=O)OCC(=O)Nc2ccc(Cl)cn2)s1	i	i	i	i	i
Cc1ccccc1C=Nn1c(-c2ccccn2)n[nH]c1=S	i	nt	i	58.8	i
COc1ccccc1-c1cc(C(F)(F)F)nc(N2CCCCC2)n1	i	i	i	i	i
CCOc1ccc2[nH]c3c(N4CCN(c5ccccn5)CC4)ncnc3c2c1	i	i	i	39	i
CSCCC(=O)Nc1nc(-c2ccccn2)cs1	i	i	i	i	i
COc1ccc(C)c2sc(NC(=O)/C=C/c3cccs3)nc12	nt	nt	nt	i	nt
O=c1c2ccccc2oc2cc(-c3ccc4[nH]ccc4c3)ccc12	88.1	i	i	i	88.2
CNc1ccc2oc(CC3O[C@@]4(CCC3C)OC(C(C)C(=O)c3ccc[nH]3)C(C)CC4C)nc2c1C(=O)O (some centres undefined)	96	nt	nt	nt	100
CCC(=O)Nc1ccc(SCC(=O)Nc2nc3ccc(C)cc3s2)nn1	nt	nt	nt	i	nt
O=C(Nc1ccc(Cl)cc1)Nc1nc(C(=O)O)cs1	nt	nt	nt	87.0	nt
O=C(CSC1=NNC(c2ccccn2)S1)Nc1ccccc1 (centres undefined)	i	i	i	87	i
N#CC(=NNc1ccc(Cl)cc1)C(=O)c1ccsc1	99.7	nt	i	i	99.0
CCOC(=O)N1CCN(Cc2ccc(O)c3ncccc23)CC1	i	i	i	87.8	i
CC(C)c1ccc(-c2csc(NC(=O)c3ccc(C#N)cc3)n2)cc1	nt	nt	nt	i	nt
CSc1ccc(Cl)c(C(=O)NCCOc2cc(C(C)C)ccc2C)c1	96.3	i	i	i	97.3
Cn1c(-c2ccccc2)cc2c3no[n+]([O-])c3ccc21	i	i	47.5	i	i
CSC1CC2CCC(C1)N2C(=O)c1cccc(Br)c1 (centres undefined)	nt	nt	nt	i	nt
Cc1nc(-c2cccc(NS(=O)(=O)c3ccc4ccccc4c3)c2)cs1	i	i	i	i	91.3
CCCCNC(=O)Cn1nc(Cc2ccncc2)c2ccccc2c1=O	i	i	i	i	i
SMILES	RN4220 kill	CCHFV vOTU inh	Mtb hypoxia inh	PriA SSB inh	ugtP null kill
COc1cc2ccccc2cc1C(=O)N(CCN(C)C)c1nc2ccc(Br)cc2s1	i	i	i	48.6	i
CCc1nnc(NN=Cc2cc(C)c(C)cc2C)n1N	i	nt	i	i	i
COc1cccc(N2CCN(c3ncnc4c3[nH]c3ccc(F)cc34)CC2C)c1 (centres undefined)	i	i	i	42	i
Cc1ccc(NC(=S)NN=Cc2c(C)[nH]c3ccccc23)cc1	92	nt	i	i	88
COCCCNC1=C(Cl)C(=O)c2ccccc2C1=O	i	i	i	i	i
Cn1cc(S(=O)(=O)Nc2nc3ccccc3nc2NCCn2cccc2)cn1	nt	nt	nt	i	nt
Sc1oc(-c2ccccc2)cc1C=Nc1ccccc1	i	i	i	41	i
O=c1[nH]c(-c2ccccn2)nc2ccccc12	i	i	i	42.0	i
COc1ccc(C=NNc2nc3ccccc3s2)cc1O	i	nt	i	i	i
Cc1cc(C(=O)Nc2ccc(Nc3ccccc3)cc2)ccc1[N+](=O)[O-]	i	i	i	54.1	i
O=C(NC(=S)NNC(=O)c1cnccn1)c1ccc(Cl)cc1	i	i	35	i	i
COc1c(N2CCN(C(=S)NC3CC4CCC3C4)C(C)C2)c(F)cc2c(=O)c(C(=O)O)cn(C3CC3)c12 (centres undefined)	100	i	nt	i	100
N=c1c2c(-c3ccccc3)c(-c3ccccc3)n(Cc3ccco3)c2ncn1CCCO	i	i	i	i	i
CC1(C)Cc2c(C#N)c(N)n(-c3ccccc3)c(=S)c2CO1	i	i	i	i	i
